Experimental data from PubChem BioAssay (NCI).
Compounds without any hit were thinned out: in the full panel of roughly 83,000, 20% have a hit.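 The endpoint reported here, percent growth, reads 100 for growth as untreated, 0 for no net growth and -100 for all cells dead.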 Calls of active or inactive are those of the source. The calls were made as follows: active = growth percent below 10; inactive = the rest.

Key:
Test in all cases: NCI-60 one-dose screen, 48 h (100 = growth as untreated, 0 = no growth, -100 = all killed)
Details in all cases: 10 µM unless noted
DU-145 prostate = tested on: DU-145 prostate
K-562 leukemia = tested on: K-562 leukemia
MALME-3M melanoma = tested on: MALME-3M melanoma
MDA-MB-231 breast = tested on: MDA-MB-231 breast
RXF 393 renal = tested on: RXF 393 renal
SF-268 CNS = tested on: SF-268 CNS
SF-295 CNS = tested on: SF-295 CNS
SF-539 CNS = tested on: SF-539 CNS
UACC-257 melanoma = tested on: UACC-257 melanoma
M14 melanoma = tested on: M14 melanoma
HCT-15 colon = tested on: HCT-15 colon
HT29 colon = tested on: HT29 colon
SNB-75 CNS = tested on: SNB-75 CNS
SNB-19 CNS = tested on: SNB-19 CNS
U251 CNS = tested on: U251 CNS
PC-3 prostate = tested on: PC-3 prostate
SK-MEL-5 melanoma = tested on: SK-MEL-5 melanoma
UACC-62 melanoma = tested on: UACC-62 melanoma
LOX IMVI melanoma = tested on: LOX IMVI melanoma
SK-MEL-28 melanoma = tested on: SK-MEL-28 melanoma

Measured: growth

CCCc1cc2cc(-n3nc(C)c4c3CC(C)(C)CC4=O)cc(NC3CCSCC3)c2c(=O)[nH]1
active: HT29 colon 9.23%
inactive: DU-145 prostate 42.9% | K-562 leukemia 19% | MALME-3M melanoma 64.6% | MDA-MB-231 breast 55.6% | RXF 393 renal 33.7% | SF-268 CNS 81.2% | SF-295 CNS 62.2% | SF-539 CNS 75.4% | UACC-257 melanoma 84.6% | M14 melanoma 56.6% | HCT-15 colon 41.4% | SNB-75 CNS 102% | SNB-19 CNS 72% | U251 CNS 72.3% | PC-3 prostate 55.2% | SK-MEL-5 melanoma 70.4% | UACC-62 melanoma 53.2% | LOX IMVI melanoma 54.8% | SK-MEL-28 melanoma 68.6%

O=C(Nc1cccc2ccccc12)c1cc2ccccc2cc1O
active: MALME-3M melanoma -12.3% | MDA-MB-231 breast -22.1% | SF-295 CNS 6.2% | UACC-257 melanoma 5.69% | U251 CNS 8.21% | PC-3 prostate 2.08% | SK-MEL-5 melanoma -57.3%
inactive: DU-145 prostate 25.7% | K-562 leukemia 14.7% | RXF 393 renal 22.7% | SF-268 CNS 23.8% | SF-539 CNS 17.7% | M14 melanoma 32.2% | HCT-15 colon 19.1% | HT29 colon 68.9% | SNB-75 CNS 12.8% | SNB-19 CNS 22.9% | UACC-62 melanoma 17.4% | LOX IMVI melanoma 13.7% | SK-MEL-28 melanoma 45.7%

Nc1nnc(CSc2nnc3n(Cc4ccccc4)c(=O)c4c5c(sc4n23)CCCC5)s1
inactive: DU-145 prostate 110% | K-562 leukemia 64.1% | MALME-3M melanoma 116% | MDA-MB-231 breast 76.5% | RXF 393 renal 93.2% | SF-268 CNS 41.2% | SF-295 CNS 276% | SF-539 CNS 105% | UACC-257 melanoma 98.5% | M14 melanoma 104% | HCT-15 colon 90.4% | HT29 colon 102% | SNB-75 CNS 98.7% | SNB-19 CNS 100% | U251 CNS 93.2% | PC-3 prostate 90.6% | SK-MEL-5 melanoma 105% | UACC-62 melanoma 82.1% | LOX IMVI melanoma 86% | SK-MEL-28 melanoma 122%

Cn1c(=O)c(C#N)c(-c2ccco2)n2c(S(=O)(=O)Cc3ccccc3)nnc12
active: UACC-257 melanoma 8.93%
inactive: DU-145 prostate 77% | K-562 leukemia 100% | MALME-3M melanoma 63.6% | MDA-MB-231 breast 126% | RXF 393 renal 91% | SF-268 CNS 104% | SF-295 CNS 112% | SF-539 CNS 101% | M14 melanoma 57.6% | HCT-15 colon 78.3% | HT29 colon 92.5% | SNB-75 CNS 97.8% | SNB-19 CNS 115% | U251 CNS 82.8% | PC-3 prostate 112% | SK-MEL-5 melanoma 90.1% | UACC-62 melanoma 75.5% | LOX IMVI melanoma 92.3% | SK-MEL-28 melanoma 99.1%

CSc1nc(=S)c2nc(SC)n(-c3ccccc3)c2[nH]1
inactive: DU-145 prostate 108% | K-562 leukemia 98.5% | MALME-3M melanoma 109% | MDA-MB-231 breast 105% | RXF 393 renal 108% | SF-268 CNS 96.4% | SF-295 CNS 105% | SF-539 CNS 103% | UACC-257 melanoma 96.3% | M14 melanoma 102% | HCT-15 colon 106% | HT29 colon 92.3% | SNB-75 CNS 94.8% | SNB-19 CNS 100% | U251 CNS 93.5% | PC-3 prostate 82.3% | SK-MEL-5 melanoma 98.5% | UACC-62 melanoma 90.3% | LOX IMVI melanoma 90.9% | SK-MEL-28 melanoma 108%

CCc1cccc(Cl)c1
inactive: DU-145 prostate 111% | K-562 leukemia 114% | MALME-3M melanoma 120% | MDA-MB-231 breast 112% | RXF 393 renal 114% | SF-268 CNS 106% | SF-295 CNS 110% | SF-539 CNS 104% | UACC-257 melanoma 94% | M14 melanoma 101% | HCT-15 colon 105% | HT29 colon 92.8% | SNB-75 CNS 91% | SNB-19 CNS 104% | U251 CNS 105% | PC-3 prostate 88.2% | SK-MEL-5 melanoma 103% | UACC-62 melanoma 101% | LOX IMVI melanoma 103% | SK-MEL-28 melanoma 106%

O=c1c2c3c(sc2n2cnnc2n1Cc1ccccc1)CCCC3
inactive: DU-145 prostate 106% | K-562 leukemia 69.9% | MALME-3M melanoma 95.8% | MDA-MB-231 breast 96.6% | RXF 393 renal 101% | SF-268 CNS 107% | SF-295 CNS 57.1% | SF-539 CNS 93.5% | UACC-257 melanoma 131% | M14 melanoma 164% | HCT-15 colon 93.4% | HT29 colon 100% | SNB-75 CNS 111% | SNB-19 CNS 99% | U251 CNS 102% | PC-3 prostate 99.7% | SK-MEL-5 melanoma 98% | UACC-62 melanoma 91.8% | LOX IMVI melanoma 97.6% | SK-MEL-28 melanoma 116%

COc1ccc(C2CC(c3cc(OC)c(OC)c(OC)c3)=NN2C(C)=O)cc1OCC(=O)Nc1nc2ccc(C(F)(F)F)cc2s1 (stereo not given)
active: SF-539 CNS -32.9%
inactive: DU-145 prostate 48.5% | K-562 leukemia 83.8% | MALME-3M melanoma 68.7% | MDA-MB-231 breast 44.8% | RXF 393 renal 33.5% | SF-268 CNS 71.3% | SF-295 CNS 61.4% | UACC-257 melanoma 67.1% | M14 melanoma 68% | HCT-15 colon 76.2% | HT29 colon 79.8% | SNB-75 CNS 37% | SNB-19 CNS 74.2% | U251 CNS 67% | PC-3 prostate 67.8% | SK-MEL-5 melanoma 15.1% | UACC-62 melanoma 52.5% | LOX IMVI melanoma 32.5% | SK-MEL-28 melanoma 65.5%

COc1cccc(-c2[nH]c(=S)ncc2C(=O)c2ccccc2)c1
inactive: DU-145 prostate 98.4% | K-562 leukemia 35% | MALME-3M melanoma 71% | MDA-MB-231 breast 99.3% | RXF 393 renal 90.6% | SF-268 CNS 90% | SF-295 CNS 68.6% | SF-539 CNS 84.9% | UACC-257 melanoma 97.3% | M14 melanoma 61.9% | HCT-15 colon 50.8% | HT29 colon 46.8% | SNB-75 CNS 66.6% | SNB-19 CNS 82.9% | U251 CNS 85% | PC-3 prostate 91.6% | SK-MEL-5 melanoma 83.2% | UACC-62 melanoma 74.3% | LOX IMVI melanoma 72.4% | SK-MEL-28 melanoma 81.4%

O=C(CCN1CCCCC1)c1ccc2ccccc2c1
inactive: DU-145 prostate 98.6% | K-562 leukemia 111% | MALME-3M melanoma 106% | MDA-MB-231 breast 102% | RXF 393 renal 102% | SF-268 CNS 98.2% | SF-295 CNS 99.4% | SF-539 CNS 108% | UACC-257 melanoma 98.5% | M14 melanoma 107% | HCT-15 colon 103% | HT29 colon 99.7% | SNB-75 CNS 93.6% | SNB-19 CNS 103% | U251 CNS 93.3% | PC-3 prostate 97.6% | SK-MEL-5 melanoma 97% | UACC-62 melanoma 97.2% | LOX IMVI melanoma 93.3% | SK-MEL-28 melanoma 112%

Cc1ccc(C2=C/C(=C/c3ccc(Br)cc3)C(=O)N2CCc2ccc(S(N)(=O)=O)cc2)cc1
inactive: DU-145 prostate 104% | K-562 leukemia 88.6% | MALME-3M melanoma 93.4% | MDA-MB-231 breast 90.4% | RXF 393 renal 90% | SF-268 CNS 87.6% | SF-295 CNS 101% | SF-539 CNS 97.4% | UACC-257 melanoma 101% | M14 melanoma 97.5% | HCT-15 colon 99.8% | HT29 colon 106% | SNB-75 CNS 60.9% | SNB-19 CNS 89.7% | U251 CNS 95.5% | PC-3 prostate 88% | SK-MEL-5 melanoma 94.7% | UACC-62 melanoma 78.7% | LOX IMVI melanoma 99.6% | SK-MEL-28 melanoma 104%

CCOc1ccc(/C=C(\C#N)c2cc3ccccc3[nH]2)cc1
inactive: DU-145 prostate 81% | K-562 leukemia 15.3% | MALME-3M melanoma 60% | MDA-MB-231 breast 71.9% | RXF 393 renal 58.6% | SF-268 CNS 84.2% | SF-295 CNS 58.3% | SF-539 CNS 68.3% | UACC-257 melanoma 79.2% | M14 melanoma 39% | HCT-15 colon 28.8% | HT29 colon 13.8% | SNB-75 CNS 67.1% | SNB-19 CNS 80.2% | U251 CNS 41.7% | PC-3 prostate 68.2% | SK-MEL-5 melanoma 72.2% | UACC-62 melanoma 43.9% | LOX IMVI melanoma 46.4% | SK-MEL-28 melanoma 69.7%

CCN(CC)c1cc(N)c(Cc2c(N)cc(N(CC)CC)cc2Cl)c(Cl)c1
active: SNB-75 CNS 8.86% | SK-MEL-5 melanoma -27.8%
inactive: DU-145 prostate 67.4% | K-562 leukemia 19.2% | MALME-3M melanoma 44.6% | MDA-MB-231 breast 48.5% | RXF 393 renal 63.7% | SF-268 CNS 36.6% | SF-295 CNS 31.8% | SF-539 CNS 44.2% | UACC-257 melanoma 12.4% | M14 melanoma 52.5% | HCT-15 colon 91.7% | HT29 colon 27.6% | SNB-19 CNS 35.1% | U251 CNS 21.6% | PC-3 prostate 38.4% | UACC-62 melanoma 47.5% | LOX IMVI melanoma 37.7% | SK-MEL-28 melanoma 53.2%

Cc1ccc2c(n1)C(=O)C(Cl)=C(Nc1ccc(N3CCN(C)CC3)cc1)C2=O
inactive: RXF 393 renal 62.8% | SF-268 CNS 77.7% | SF-295 CNS 99.4% | UACC-257 melanoma 57.2% | M14 melanoma 73.8% | HCT-15 colon 70.4% | HT29 colon 66.4% | SNB-19 CNS 94.6% | PC-3 prostate 68.7% | SK-MEL-5 melanoma 10.4% | SK-MEL-28 melanoma 30.3%
active: DU-145 prostate -18.7% | K-562 leukemia -12.3% | MALME-3M melanoma -75.5% | MDA-MB-231 breast -62.8% | SF-539 CNS -24.5% | SNB-75 CNS -53.8% | U251 CNS 8.47% | UACC-62 melanoma -49.4% | LOX IMVI melanoma -95.4%
